The text below walks through data of PubChem BioAssay AID1458 (National Center for Advancing Translational Sciences (NCATS), 2008).

The campaign covered roughly 210,000 compounds. About 5,900 (2.8%) were called active. Where a call stands in place of a potency, no number is given. Roughly 5% stayed inconclusive and do not appear here. Only a selection was taken, and actives are over-represented in it overall. Values without a mark were called inactive. Calls come from the whole dose curve; as a rule, active = well fitted activation curve with a large enough effect; inconclusive = small, poorly fitted or top-dose-only effect; inactive = no such curve, though single readings can be large or run the other way.
Potency is the fitted concentration of half-maximal effect.

This test in a line: qHTS Assay for Enhancers of SMN2 Splice Variant Expression. Note: nearly all actives have a fitted effect of over 55% in size. The following applies: HEK293 SMN2-luciferase splicing reporter, luminescence, 30-36 h; series mostly up to 46.1 µM. The procedure, abridged:
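qHTS luciferase splicing reporter: luminescence rises when SMN2 exon 7 is included in transfected HEK293 cells. Compound exposure lasted 30-36 h at 37C, with 4.5 mM final sodium butyrate as control, followed by a ONE-Glo read.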
Consider `COc1ccccc1C(=O)CSc1cccc[n+]1[O-]`, for which the Potency result is “inactive”.
Regarding `Cc1cc(C(=O)OCC(=O)Nc2nnc(C(C)C)s2)c2ccccc2n1`, the activity change, positive = activation was 10.4% [at 1.84 µM].
Turning to `Cc1ccc(C(=O)Nc2ccc(C(=O)O)cc2)cc1S(=O)(=O)Nc1ccccc1`, the Potency result is “inactive”.
`Cn1c(=O)n(Cc2ccco2)c(=N)c2c3c(sc21)CCCC3`: the Potency entry was “inactive”.
Same read-out and setting: as for `COc1cc(/C=C2/C(=O)ON=C2C)ccc1OCc1ccccc1F`, the entry is “inactive”; as for `CCOc1ccc2c(c1)C(c1ccc(C)cc1)=NNC(c1ccc(C)cc1)=N2`, 12.6 µM (active); as for `CN(Cc1ccccc1)C(=O)c1cn(C)c2ccc(S(=O)(=O)N3CCCCC3)cc2c1=O`, “inactive”.
As to `COc1ccc(/C=C/C(=O)Nc2cccnc2)cc1OC`, the Potency entry was “inactive”.
The same measure, in the same setting: the value for `Cc1ccc(F)cc1NC(=O)CCSc1nc(-c2ccco2)cc(C(F)(F)F)n1` was “inactive”; that for `O=C(Nc1cc2ccccc2oc1=O)C1CCCCC1` was 4.47 µM (active).
Turning to `CCNS(=O)(=O)c1ccc(NC(=O)CSc2nc(-c3ccco3)cc(C(F)(F)F)n2)cc1`, the Potency entry is “inactive”.
Still for that read-out and setting: the value for `Cc1cccc(CC(=O)N2CC(=O)Nc3ccc(F)cc3C2c2ccccc2)c1` (centres undefined) was “inactive”; that for `Cc1c(N=Nc2ccc(N(C)C)cc2)c(=O)n(-c2ccccc2)n1C` was 10 µM (active).
In the case of `Cc1cccc(N(CC(=O)N=Nc2c(O)[nH]c3ccccc23)S(C)(=O)=O)c1C`, the Potency entry was “inactive”.
Same read-out and setting: the value for `Cc1nnc(C)n1/N=C/c1ccc(C(C)C)cc1` was “inactive”; that for `O=c1cc(COc2cccc(C(F)(F)F)c2)nc2sc3c(n12)CCCC3` was “inactive”.
As for `CCOc1ccc(N(CC)C(=O)c2cc3c(=O)oc4ccccc4c3s2)cc1`, the Potency result is “inactive”.
As for `COc1ccccc1N1CCN(c2ncnc3onc(-c4cccc(Cl)c4)c23)CC1`, the Potency result is “inactive”.
`CC(=O)C1C(c2ccc(Cl)cc2)NC(=O)NC1(O)C(F)(F)F` (centres undefined): the Potency result is “inactive”.
In the case of `CCCOc1ccc(C(=O)NCCc2ccccc2)cc1`, the Potency is 14.1 µM (active).
The same measure, in the same setting: as for `O=C(Nc1ccc(OC(F)(F)F)cc1)c1cc2c(=O)n3ccccc3nc2s1`, the entry is “inactive”; as for `CSc1ccc(C#N)cc1NC(=O)c1cccc(Cl)c1`, “inactive”; as for `COc1cc(CCC(=O)OCC(=O)Nc2cccc(S(N)(=O)=O)c2)cc(OC)c1OC`, “inactive”.
As to `Cc1c(NC(=O)c2cc(-c3ccc(Br)cc3)on2)c(=O)n(-c2ccccc2)n1C`, the Potency entry is “inactive”.
`COc1ccc(/C=N/S(=O)(=O)c2ccccc2)cc1OC`: the Potency result was “inactive”.
On the same count and under the same terms, the value for `Cn1c(=O)c2c(-c3ccccc3Br)n(Cc3ccccc3)cc2n(C)c1=O` was “inactive”; that for `O=C(Nc1ccc2c(c1)OCCO2)c1cnccn1` was 12.6 µM (active).
Take `CCNC(=O)Cn1nc(C)n2c(cc3c(OC)cccc32)c1=O`: the Potency result is “inactive”.
Same read-out and setting: as for `CC(C)(C)c1ccc(C(=O)N2CCC(c3nc(-c4ccc(S(=O)(=O)N5CCCC5)cc4)no3)CC2)cc1`, the entry is “inactive”; as for `COc1ccc(-n2c(SC)nc3sc4c(c3c2=O)CCN(C(C)=O)C4)cc1`, “inactive”; as for `CCn1c(SCc2ccccc2)nc2c(c1=O)SCC2`, “inactive”.
As for `COc1ccc(CCNc2nc(-c3cccc(NC(C)=O)c3)cs2)cc1OC`, the Potency entry was “inactive”.
On to `O=C(CSc1ccccc1)Nc1ccc(NC(=O)c2ccco2)cc1`, for which the Potency entry was “inactive”.
The same measure, in the same setting: the value for `CCc1ccc(NC(=O)c2sc3nc4c(cc3c2N)CN(CC)CC4)cc1` was “inactive”; that for `Cc1occc1C(=O)Nc1cccc(Cn2cccn2)c1` was “inactive”.
For `Cc1cc(C)c2oc(C(=O)Nc3ccc(S(=O)(=O)N(C)c4ccccc4)cc3)cc(=O)c2c1`, the Potency result is “inactive”.
As for `Cc1ccc(C(=O)Cc2nnc(C)s2)cc1`, the Potency was 12.6 µM (active).
With `Clc1ccc(-c2nnc(SCc3nc4ccccc4s3)o2)cc1`, the Potency result was “inactive”.
In the case of `COc1ccc(C)cc1-n1c(-c2ccc(C)cc2)cc2c1CC(C)(C)CC2=O`, the Potency result was “inactive”.
`COc1ccc(/C=C/C(=O)Nc2ccc(C34CC5CC(CC(O)(C5)C3)C4)cc2)cc1OC`: the Potency was 12.6 µM (active).
For the compound `CC(=O)c1cccc(NC(=O)Nc2ccc(C)cc2)c1`, the Potency entry was “inactive”.
Take `C#CC(C)(CC)NC(=O)Cn1nnc(-c2ccc(OCc3c(F)cccc3Cl)cc2)n1` (centres undefined): the Potency entry is “inactive”.
Take `Cc1ccc(S(=O)(=O)NCC(=O)N(CC(=O)NC(C)(C)C)Cc2cccs2)cc1`: the Potency entry was “inactive”.
On to `CCOC(=O)c1c(C)[nH]c2c1-c1ccccc1C(=O)C2=O`, for which the Potency result was “inactive”.
Same read-out and setting: as for `COc1cccc(CNC(=O)c2ccc3c(Cl)c4c(nc3c2)CCCC4)c1`, the entry is “inactive”; as for `CS(=O)(=O)c1ccc2nc(NC(=O)C3CCCCC3)sc2c1`, “inactive”; as for `COc1ccccc1CNc1ncnc2ccc(-c3c(C)noc3C)cc12`, 10 µM (active).
Consider `COCCNc1ncnc2ccc(-c3ccccc3CN(C)C)cc12`, for which the Potency result was “inactive”.
As for `Cc1ccc2nc(CC(=O)c3ccc4ccccc4c3)c(=O)[nH]c2c1`, the activity change, positive = activation is -3.77% [at 9.22 µM].
On to `CCSc1nnc(NC(=O)Cc2ccccc2OC)s1`, for which the Potency entry was “inactive”.
Consider `COc1c2c(cc3occ(-c4ccc5c(c4)OCO5)c(=O)c13)OC(C)(C)C=C2`, for which the Potency was 6.31 µM (active).
In the case of `COc1ccc(NC(=O)CNC(=O)Cn2ccc3ccccc3c2=O)c(OC)c1`, the Potency result is “inactive”.
Regarding `Cc1ccc(-c2nc3ccccc3[nH]2)cc1N`, the Potency was 3.16 µM (active).
For the compound `Cc1ccc(C(=O)CSc2nc(-c3ccccc3)nc3c2CCCC3)c(C)c1`, the Potency result is “inactive”.
The same measure, in the same setting: the value for `Nc1ccccc1N` was 11.2 µM (active); that for `O=C(COc1ccc(Cl)cc1)N(Cc1ccco1)Cc1ccco1` was “inactive”.
Regarding `COC(=O)c1ccccc1NC(=O)c1ccc2c(=O)n3c(nc2c1)CCCCC3`, the Potency result was “inactive”.
Consider `CCCOc1ccc(CNC(=O)C2CCN(c3nn4c(=O)cc(C)nc4s3)CC2)cc1`, for which the Potency result was “inactive”.
Still for that read-out and setting: the value for `Cc1cc(NS(=O)(=O)c2ccc(NC(=O)c3ccccc3C)cc2)nc(C)n1` was “inactive”.
On to `CSc1nc2ccc(NC(=O)c3c(F)cccc3F)cc2s1`, for which the Potency was 12.6 µM (active).
Regarding `CCCCOc1ccc(CN2C(=O)C(=O)c3cc(Br)cc(C)c32)cc1OC`, the Potency entry is “inactive”.
On to `CCN(CC)C(=O)c1ccc(O)c(OC)c1`, for which the Potency entry was “inactive”.
Regarding `CC1CCCCN1Cc1c(O)ccc2c(=O)c(-c3cccc(Cl)c3)c(C(F)(F)F)oc12` (centres undefined), the Potency entry was “inactive”.
With `O=[N+]([O-])c1ccccc1N/N=C1\CCc2ccccc21`, the Potency is 11.2 µM (active).
In the case of `CN(Cc1ccccc1)C(=O)c1cc2c(=O)n(C)c3ccccc3c2s1`, the Potency entry is “inactive”.
On to `Cc1cc(NC(=O)Nc2ccccc2)n(-c2ccccc2)n1`, for which the Potency result was “inactive”.
In the case of `O=C(O)c1ccc(COCC(F)(F)F)cc1`, the Potency entry was “inactive”.
Regarding `Cc1ccc2nc(/C(C#N)=C/c3ccc(-c4ccc(C(=O)OC(C)C)cc4)o3)[nH]c2c1`, the Potency is 11.2 µM (active).
Consider `Cc1ccc(OCCn2c(CNc3ccccc3C)nc3ccccc32)cc1`, for which the Potency entry is “inactive”.
As to `Cc1cccc(-n2c(C)cc(/C=N\NC(=O)c3cccs3)c2C)c1`, the Potency was 2 µM (active).
For the compound `COc1cc(C(=O)OCc2ccc([N+](=O)[O-])cc2)cc(OC)c1OC`, the Potency entry was “inactive”.
For `COc1ccccc1CNC(=O)CCCCn1c(=O)c2ccccc2n(CC(=O)Nc2cc(Cl)ccc2C)c1=O`, the Potency result is “inactive”.
On to `COc1cccc(/C=C/C(=O)Nc2ccc3c(c2)OCCO3)c1`, for which the Potency was 11.2 µM (active).
For `CCC(=O)N1CCc2cc(S(=O)(=O)NC(Cc3ccccc3)C(=O)NCc3ccccc3)ccc21` (centres undefined), the Potency entry was “inactive”.
